Assay results reported in ChEMBL document CHEMBL4513149, “CO-ADD screening of MMV (CH) - MMV compounds” (2021).
Potency and affinity values are given separately.

System: Klebsiella pneumoniae
Settings: Concentration 20 uM; ASSAY_TEST Inhibition of Bacterial Growth; detection method Absorption (OD600); MEDIA CAMHB; plate type 384well; NBS; CORNING #3640; time 18 hr

SMILES	Inhibition [%]
CCOc1ccccc1NC(C)C(=O)Nc1cc(C(F)(F)F)ccc1N1CCOCC1 (stereo unspecified)	14.66
CC(C)(C(=O)Nc1ccc(F)cc1)n1cc(-c2ccccc2F)cn1	12.71
O=C(CCC1CCCCC1)Nc1cccc(-c2nnc(-c3ccco3)o2)c1	9.71
Cl.NCC(c1cccs1)S(=O)(=O)c1ccccc1 (stereo unspecified)	-0.58
CNc1nnc(Sc2cnn(-c3ccccc3)c(=O)c2Cl)s1	0.48
O=C(NCc1nnc2n1CCCCC2)c1ccc(-c2ccc(F)cc2)o1	6.05
c1cc(C2=NCCN2)cc(-c2cc(-c3ccc(C4=NCCN4)cc3)no2)c1	11.59
C[C@H](c1ccc2c(c1)CCCC2)N(C)c1ncc2c(N)nc(N)nc2n1	18.37
COc1ccc(S(=O)(=O)Nc2ccc(CN3CCN(C(=O)c4cccc(C#N)c4)CC3)cc2)cc1	6.9
COc1ccc(CCN2CCC(NCc3cccc(N(C)C)c3)CC2)cc1	7.89
CN(C(=O)c1cc2c(-c3cncnc3)cccc2[nH]1)c1ccccc1	10.84
CN1CCN(c2cc(-c3ccc(F)cc3)nc(-c3ccncc3)n2)CC1	4.2
O=C(NCCc1ccccc1)c1cc(-c2cccnc2)cnc1NCC1CC1	-2.11
Cc1nn(C(=O)Nc2cccc(C(F)(F)F)c2)c(C)c1Sc1ncccn1	9.64
COC(=O)c1c(NC(=O)c2c(F)c(F)c(F)c(F)c2F)sc2c1CCCCC2	11.31
CC1CCCCN1C(=O)NCCc1coc(-c2ccc(F)cc2)n1 (stereo unspecified)	15.76
COc1ccc2nc(C)cc(OCC(=O)Nc3ccccc3OC)c2c1	17.25
c1coc(CNc2nc(N3CCCCC3)nc3ccccc23)c1	7.9

SMILES	Inhibition [%]
O=C(c1ccc(F)cc1)N(CCNc1ccccc1)c1ccccc1	12.15
CCC(Sc1nc2ccccc2o1)C(=O)Nc1nccs1 (stereo unspecified)	14.47
CCc1ccc([C@@H]2C[C@H](C(F)(F)F)n3ncc(C(=O)NCc4ccc(OC)cc4)c3N2)cc1	2.88
COc1ccc(Oc2ccc([C@@H](C)N(C)c3ncc4c(N)nc(N)nc4n3)cc2)cc1	18.87
CC(C)(C)OC(=O)N1CCC(Cn2nc(-c3cnc4ccccc4c3)c3c(N)ncnc32)CC1	15.77
Nc1nc(N)c2c3c(sc2n1)CN(Cc1ccccc1)CC3	10.27
O=C(NC1CCN(c2ccnc3ccccc23)C1)c1cccc(C(F)(F)F)c1 (stereo unspecified)	12.02
Cl.O[C@@H](c1cc(C(F)(F)F)nc2c(C(F)(F)F)cccc12)[C@H]1CCCCN1	-6.56
Cc1cc(NCC(C)C)c2[nH]nc(-c3ccccc3)c2n1	16.32
Cc1ncc(-c2ccnc(Nc3ccc(S(C)(=O)=O)cc3)n2)n1C(C)C [AZD-5438]	16.86
CCCCc1ccc(NC(=O)Nc2ccc(O[C@H]3CCCC[C@@H]3N(C)c3ccccc3)c(F)c2)cc1	12.88
Cc1ccc(NC(=O)c2nc[nH]c2C(=O)Nc2nc3ccccc3[nH]2)c(C)c1	13.9
CN1CCC(NCc2cccc(-c3ccc(S(=O)(=O)NCc4ccccc4)cc3)c2)CC1	9.08
COc1ccc(OC(C)C(=O)Nc2ccc(Cl)cc2C)cc1 (stereo unspecified)	4.92
CN1CCN(c2nccc3nc(-c4ccc(F)c(F)c4)[nH]c23)CC1	17.85
CC(C)(C)OC(=O)N1CCN(c2cc(-c3ccc(Oc4ccccc4)cc3)n[nH]2)CC1	20.96
COc1cc(Br)cc2cc(C(=O)Nc3cccc(C(F)(F)F)c3)c(=O)oc12	7.93
CCN(CC)CCCN1CCN(C(=O)c2cccc(-c3noc(C(F)(F)F)n3)c2)CC1	3.68
